{"source": "paper PMC7819943", "about": "“Rice protein-binding microarrays: a tool to detect cis-acting elements near promoter regions in rice”", "note": "Whole data set: some 68,000 sequences, median “fluorescence intensity (a.u.)” near 9,100, cut for the highest 2% near 16,000. Shown is part of a subset that was picked to be rich in the highest values."}
{"target": "OsWRKY34 (Oryza sativa, UniProt Q0JBA9 1-250)", "sequence (Q0JBA9 entry or part of it)": "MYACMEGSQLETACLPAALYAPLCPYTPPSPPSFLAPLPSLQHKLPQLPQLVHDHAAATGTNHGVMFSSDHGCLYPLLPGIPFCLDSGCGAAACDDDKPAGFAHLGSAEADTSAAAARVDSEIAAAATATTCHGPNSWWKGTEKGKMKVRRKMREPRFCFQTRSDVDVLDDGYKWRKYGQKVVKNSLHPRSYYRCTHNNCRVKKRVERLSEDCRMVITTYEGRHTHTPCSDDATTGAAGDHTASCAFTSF", "assay": "protein-binding microarray (RPBM); PBS, 2% BSA, 51.3 ng/ul salmon testes DNA, 50 uM zinc acetate, 200 nM TF, 25 C, 1 h; high values mean tight binding", "conditions": "protein: recombinant; tags: N-terminal polyhistidine and DsRed monomer fusion (pET32a); label: CyDye5-dUTP incorporated in the synthesized complementary strand; 3' TTTTT single-stranded linker to array surface; dsDNA, one strand shown", "in_short": "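Using Ni–NTA, transcription factors fused N-terminally to polyhistidine and DsRed were purified after expression in E. coli BL21-CodonPlus. These were incubated at 200 nM with a blocked, double-stranded custom Agilent array for 1 h at 25 °C in a buffer containing 50 µM zinc acetate, and the array was washed. The binding signal is per-feature fluorescence intensity (arbitrary units) on an Axon 4000B scanner.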"}
{"sequence": "GCACTACCTTCACCATTTTTTTTGATTTTTTTCTTTTTTTCGGAGTCACCTAGTGCAG", "binding signal": "8270 fluorescence intensity (a.u.)"}
{"sequence": "TTTTTTTGTGTTTTGCAATTTTATGTTTTGCACTTATTTTCGGAGTCACCTAGTGCAG", "binding signal": "8070 fluorescence intensity (a.u.)"}
{"sequence": "CGTGTCGCACCACATCCAGCGTCCCACGGCCTACCACCGCCGGAGTCACCTAGTGCAG", "binding signal": "8700 fluorescence intensity (a.u.)"}
{"sequence": "TAGGTCTGCTTCAGAGATGGGGTTAGGGTTAGATTTGTTCCGGAGTCACCTAGTGCAG", "binding signal": "14000 fluorescence intensity (a.u.)"}
{"sequence": "TTGTTGATTTTTTTTCAGAATTTTTATCACTATTTGTCTTCGGAGTCACCTAGTGCAG", "binding signal": "8570 fluorescence intensity (a.u.)"}
{"sequence": "ATTCTAGTAGTAGTTGTTTATCTTTGTTCTGTTGTTTCTTCGGAGTCACCTAGTGCAG", "binding signal": "8520 fluorescence intensity (a.u.)"}
{"sequence": "TGTGCTTCTTTTTTTAATTTCTCTCTCTGTTTGCTTCTCTCGGAGTCACCTAGTGCAG", "binding signal": "9720 fluorescence intensity (a.u.)"}
{"sequence": "TCTGGTTCCATTTTCCACGCACAGGAGAGTGATTACTTTTCGGAGTCACCTAGTGCAG", "binding signal": "11200 fluorescence intensity (a.u.)"}
{"sequence": "AAATTTTGACTCCTTCAGTTAATGATTTTCGTATACAAATCGGAGTCACCTAGTGCAG", "binding signal": "8180 fluorescence intensity (a.u.)"}
{"sequence": "GTGTCGGCGGAGGGGCGCGCGGCGGGGTCGGCGGAGGCGCCGGAGTCACCTAGTGCAG", "binding signal": "8590 fluorescence intensity (a.u.)"}
{"sequence": "ACTGTTCGTCTTATTTAAAATTTTTTAAATATTATTTATACGGAGTCACCTAGTGCAG", "binding signal": "12300 fluorescence intensity (a.u.)"}
{"sequence": "TTTTAACATTTTTCTTGCACTGTTTGACCATTCGTCTTATCGGAGTCACCTAGTGCAG", "binding signal": "10400 fluorescence intensity (a.u.)"}
{"sequence": "CGTTGACTTTTTTAAATATATTTAGCAGTTCGTCTTATTACGGAGTCACCTAGTGCAG", "binding signal": "16500 fluorescence intensity (a.u.)"}
{"sequence": "ACCGTTGATTTTTTTAAACATGTTTGACCGTTCGTCTTATCGGAGTCACCTAGTGCAG", "binding signal": "17100 fluorescence intensity (a.u.)"}
{"sequence": "CTTTTTTAAACATGTTTGACCGTTCGTCTTATTTAAAAAACGGAGTCACCTAGTGCAG", "binding signal": "9350 fluorescence intensity (a.u.)"}
{"sequence": "ACTTATATTTTTTTAACGTTTGATTGTTCGTCTTATTAAACGGAGTCACCTAGTGCAG", "binding signal": "9470 fluorescence intensity (a.u.)"}
{"sequence": "TTTTAAACATGTTTGACCGTTCGTCTTATTCAAAAAATTTCGGAGTCACCTAGTGCAG", "binding signal": "8310 fluorescence intensity (a.u.)"}
{"sequence": "GACTTTTTAACACATGTTTGACCGTTCGTCTTATTCAAAACGGAGTCACCTAGTGCAG", "binding signal": "10900 fluorescence intensity (a.u.)"}
{"sequence": "GCCGTTGACTTTTTAACACATGTTTGACCATTCGTCTTATCGGAGTCACCTAGTGCAG", "binding signal": "60200 fluorescence intensity (a.u.)"}
{"sequence": "ACTTTTTTAAACATGTTTGGCCGTTCGTCTTATTCAAAAACGGAGTCACCTAGTGCAG", "binding signal": "9620 fluorescence intensity (a.u.)"}
{"sequence": "TGCCGTTGATTTTTTTTTAAACATGTTTGACCGTTCGTCTCGGAGTCACCTAGTGCAG", "binding signal": "14900 fluorescence intensity (a.u.)"}
{"sequence": "GCCGTTGACTTTTTTAAACATGTTTGACCGTTCGTCTTATCGGAGTCACCTAGTGCAG", "binding signal": "45200 fluorescence intensity (a.u.)"}
{"sequence": "AGACGAATGGTCAAACACGTATTAAAAAGTCAACGGTGTCCGGAGTCACCTAGTGCAG", "binding signal": "19700 fluorescence intensity (a.u.)"}
{"sequence": "TCGTTATACCTGGTTTTTTTGGTTGAGGGATGTTATTCGACGGAGTCACCTAGTGCAG", "binding signal": "12500 fluorescence intensity (a.u.)"}
{"sequence": "TCGCGACCTCTCATCTATCGATCTTTGCATACATATATATCGGAGTCACCTAGTGCAG", "binding signal": "17800 fluorescence intensity (a.u.)"}
{"sequence": "CGGCGGGTGGGGCGGTGGCGGTGAGGGATGCGGTGGTGGCCGGAGTCACCTAGTGCAG", "binding signal": "10700 fluorescence intensity (a.u.)"}
{"sequence": "TTTGCATTTATTTTTCATTGTTTCCGTCACTTTAGAAATTCGGAGTCACCTAGTGCAG", "binding signal": "8260 fluorescence intensity (a.u.)"}
{"sequence": "CTCCTCTTCTTCTCTTCTCCTTCGTTGGGCGTGGGCGTCGCGGAGTCACCTAGTGCAG", "binding signal": "12400 fluorescence intensity (a.u.)"}
{"sequence": "CTGTGGTGGTGTGCATACGGGTTGGGGTGGAGGGCTGCTCCGGAGTCACCTAGTGCAG", "binding signal": "17900 fluorescence intensity (a.u.)"}
{"sequence": "GGCTGGGGTGGGCTCTACTTGACAGACTGATACTCCTACTCGGAGTCACCTAGTGCAG", "binding signal": "19600 fluorescence intensity (a.u.)"}
{"sequence": "GCCTTGTCTATTGCCTCAGAAGTTGGTTACCCTGTTGTTGCGGAGTCACCTAGTGCAG", "binding signal": "8150 fluorescence intensity (a.u.)"}
{"sequence": "CCTTCTATTTTTCCGTCACATCAAATGTTTGGACACATGTCGGAGTCACCTAGTGCAG", "binding signal": "9670 fluorescence intensity (a.u.)"}
{"sequence": "TTTTATTCAATATATGTATATAGGTATCTTTGGTTGTTTTCGGAGTCACCTAGTGCAG", "binding signal": "8320 fluorescence intensity (a.u.)"}
{"sequence": "TTTACATTCATTTCTCTATACGAGCATGGGCCGCACTATACGGAGTCACCTAGTGCAG", "binding signal": "9830 fluorescence intensity (a.u.)"}
{"sequence": "TCTCTTCTTCTTCTCCAACTTCTTTTTTCTCTTCTTCTTCCGGAGTCACCTAGTGCAG", "binding signal": "9680 fluorescence intensity (a.u.)"}
{"sequence": "CATCCGATTCCTATGTATTTCTTGCGGTCTAATCAAACGACGGAGTCACCTAGTGCAG", "binding signal": "10200 fluorescence intensity (a.u.)"}
{"sequence": "CCCCAAAATACTCGACGCTGAACTTTCCCATCAGCTAGTACGGAGTCACCTAGTGCAG", "binding signal": "8280 fluorescence intensity (a.u.)"}
{"sequence": "AGGTTGCCAGCGTGTGGGGTGGGTTATTTTCGTGTGCGGGCGGAGTCACCTAGTGCAG", "binding signal": "11100 fluorescence intensity (a.u.)"}
{"sequence": "AGAAGGGAAGGGGAGGGGAGGGCGGGACGCCGGCCGGAGCCGGAGTCACCTAGTGCAG", "binding signal": "10200 fluorescence intensity (a.u.)"}
{"sequence": "TTCGTTCCGATTCTTTTTTTTTCATTTGCTATGCATCTTCCGGAGTCACCTAGTGCAG", "binding signal": "11000 fluorescence intensity (a.u.)"}
{"sequence": "CCAATTTCTCTCTCCACATCTCTCTGTGTTTCTTTTATTTCGGAGTCACCTAGTGCAG", "binding signal": "9680 fluorescence intensity (a.u.)"}
{"sequence": "AGCCTGGAAGCCCATTCAGCGGCGGGGTTGGGGCGGCAGGCGGAGTCACCTAGTGCAG", "binding signal": "10200 fluorescence intensity (a.u.)"}
{"sequence": "AGTACACACCATTTGACATCCTGATTATGTATAGTAATTTCGGAGTCACCTAGTGCAG", "binding signal": "8350 fluorescence intensity (a.u.)"}
